Data from PubChem BioAssay (NCATS).
Records with an inconclusive call do not appear. Activity calls are given as the source filed them. Unless noted, calls follow the shape of the dose curve; as a rule, active = well fitted curve in the direction sought with a large enough effect; inconclusive = small, poorly fitted or top-dose-only effect, or another doubt; inactive = no such curve, though single readings can be large; an effect the other way counts as inactive or inconclusive.

Tests used:
[1] = molecular target: Glutathione peroxidase 1 (Homo sapiens) (UniProt P07203); experiment: Primary qHTS Assay for Inhibitors of Recombinant Selenoprotein Glutathione Peroxidase 1 (GPX1) (AID 1845191); settings: recombinant GPX1, GR-coupled NADPH fluorescence, 15 min; series mostly up to 48.8 µM; also: nearly all actives have a fitted effect of over 65% in size
Chain of Glutathione peroxidase 1 (Homo sapiens) (P07203 whole entry, looked up): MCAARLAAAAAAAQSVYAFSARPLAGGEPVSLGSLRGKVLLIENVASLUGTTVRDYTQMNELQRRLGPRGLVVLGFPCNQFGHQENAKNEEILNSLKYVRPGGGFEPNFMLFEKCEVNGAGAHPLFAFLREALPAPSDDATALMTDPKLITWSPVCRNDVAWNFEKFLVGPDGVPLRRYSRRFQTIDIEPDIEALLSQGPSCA
Outline: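 GPX1 10 nM, GR 100 nM, GSH 1 mM, NADPH 0.5 mM, CHP 0.5 mM (final). 30-min cpd preincubation, RT. Ex340/Em450 read t=0, t=15 min.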

[2] = molecular target: Phospholipid hydroperoxide glutathione peroxidase GPX4 (Homo sapiens) (UniProt P36969); experiment: Primary qHTS Assay for Inhibitors of Recombinant Selenoprotein Glutathione Peroxidase 4 (GPX4) (AID 1845192); settings: recombinant GPX4, GR-coupled NADPH fluorescence, 15 min; series mostly up to 50 µM; also: nearly all actives have a fitted effect of over 65% in size
Chain of Phospholipid hydroperoxide glutathione peroxidase GPX4 (Homo sapiens) (P36969 whole entry, looked up): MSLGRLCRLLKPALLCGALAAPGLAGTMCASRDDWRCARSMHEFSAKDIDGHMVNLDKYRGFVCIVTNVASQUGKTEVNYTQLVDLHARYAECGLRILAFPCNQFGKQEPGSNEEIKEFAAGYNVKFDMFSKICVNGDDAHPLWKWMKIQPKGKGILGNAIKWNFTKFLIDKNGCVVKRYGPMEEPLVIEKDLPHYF
Outline: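 qHTS, GR-coupled: GPX4 200 nM + cpd 30 min RT → GSH 1 mM, NADPH 0.5 mM, GR 100 nM → CHP 0.5 mM start; fluor 340/450 at t0 and t15 min; no-enzyme wells as control.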

[3] = HepG2 viability counterscreen (readout 2: ATP content) against the NCATS DSHEA and TCM libraries (AID 1794840); settings: ATP content luminescence; series mostly up to 27.3 µM;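 also: HepG2 cells exposed to substances for about 24 h; 0% is about no effect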
Outline: (§1)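 Readout 1: cellular protease activity, GF-AFC substrate (25 uM final, 30 min, fluorescence 380/510 nm). Readout 2: ATP content by CellTiter-Glo luminescence after 30 min at RT. Both follow ~24 h exposure of HepG2 cells (1,000/well) to substances.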

[4] = HepG2 viability counterscreen (readout 1: protease activity) against the NCATS DSHEA and TCM libraries (AID 1794841); settings: qHTS concentration series; series mostly up to 27.3 µM;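 also: cells exposed to compounds for about 24 h before the protease read; 0% is about no effect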
Outline: as §1

[5] = molecular target: Cytochrome P450 3A4 (Homo sapiens) (UniProt P08684); experiment: qHTS for inhibitors of CYP3A4 against the NCATS DSHEA and TCM libraries (AID 1919971); settings: recombinant CYP3A4 enzyme activity, luminescence qHTS; series mostly up to 34.1 µM;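 also: % is scaled to controls: 0 for no effect and ±100 for the full control effect; inhibition lowers luminescence from luciferin made by CYP3A4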
Chain of Cytochrome P450 3A4 (Homo sapiens) (P08684 whole entry, looked up, canonical isoform): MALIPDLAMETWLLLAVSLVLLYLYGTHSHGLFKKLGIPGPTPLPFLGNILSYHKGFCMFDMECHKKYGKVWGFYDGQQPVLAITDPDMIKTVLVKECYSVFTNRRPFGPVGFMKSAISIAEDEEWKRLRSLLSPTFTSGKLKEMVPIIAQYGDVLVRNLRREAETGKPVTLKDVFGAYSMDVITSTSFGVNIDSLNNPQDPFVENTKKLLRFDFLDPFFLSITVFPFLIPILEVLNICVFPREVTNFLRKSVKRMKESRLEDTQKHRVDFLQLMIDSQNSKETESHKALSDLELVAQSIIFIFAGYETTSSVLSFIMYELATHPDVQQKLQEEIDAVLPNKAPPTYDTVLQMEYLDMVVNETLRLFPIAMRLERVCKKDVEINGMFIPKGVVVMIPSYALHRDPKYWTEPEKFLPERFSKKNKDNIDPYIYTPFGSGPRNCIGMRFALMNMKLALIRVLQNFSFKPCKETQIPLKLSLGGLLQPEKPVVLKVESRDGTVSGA
Outline: (§2)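 Concentration-response screening with isoform-matched pro-luciferin substrates. The CYP reaction was initiated by NADPH regenerating solution and ran 30-45 min in darkness at room temperature.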

[6] = molecular target: Cytochrome P450 2D6 (Homo sapiens) (UniProt P10635); experiment: qHTS for inhibitors of CYP2D6 against the NCATS DSHEA and TCM libraries (AID 1919972); settings: CYP2D6 enzymatic inhibition, luminescence qHTS; series mostly up to 34.1 µM; also: % is scaled to controls: 0 for no effect and ±100 for the full control effect
Chain of Cytochrome P450 2D6 (Homo sapiens) (P10635 whole entry, looked up): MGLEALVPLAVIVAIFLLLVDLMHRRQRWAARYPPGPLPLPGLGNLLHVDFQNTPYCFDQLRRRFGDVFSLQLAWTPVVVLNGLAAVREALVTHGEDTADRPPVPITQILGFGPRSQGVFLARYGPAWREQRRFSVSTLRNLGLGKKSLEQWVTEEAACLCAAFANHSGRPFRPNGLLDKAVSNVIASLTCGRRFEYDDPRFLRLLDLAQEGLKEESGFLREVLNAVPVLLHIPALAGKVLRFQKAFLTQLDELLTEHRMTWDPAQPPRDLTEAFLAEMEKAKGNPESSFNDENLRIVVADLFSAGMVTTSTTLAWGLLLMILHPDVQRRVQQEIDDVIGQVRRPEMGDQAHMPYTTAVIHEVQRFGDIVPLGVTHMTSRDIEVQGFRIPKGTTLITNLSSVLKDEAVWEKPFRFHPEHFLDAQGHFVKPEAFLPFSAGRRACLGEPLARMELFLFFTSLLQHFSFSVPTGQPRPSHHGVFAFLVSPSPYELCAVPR
Outline: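 CYP2D6 enzyme with pro-luciferin substrate in manufacturer buffer (typically 100 mM KPO4), preincubated 15 min RT with substances (most at 19.5 nM upward); NADPH regeneration system (1x) started 30–45 min RT reaction; P450-Glo luminescence read after 30 min; quinidine as intraplate control.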

[7] = molecular target: Cytochrome P450 2C9 (Homo sapiens) (UniProt P11712); experiment: qHTS for inhibitors of CYP2C9 against the NCATS DSHEA and TCM libraries (AID 1919973); settings: recombinant CYP2C9 enzyme activity, luminescence; series mostly up to 34.1 µM;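 also: luminogenic pro-luciferin CYP2C9 substrate turned into luciferin with NADPH regeneration; % is scaled to controls: 0 for no effect and ±100 for the full control effect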
Chain of Cytochrome P450 2C9 (Homo sapiens) (P11712 whole entry, looked up): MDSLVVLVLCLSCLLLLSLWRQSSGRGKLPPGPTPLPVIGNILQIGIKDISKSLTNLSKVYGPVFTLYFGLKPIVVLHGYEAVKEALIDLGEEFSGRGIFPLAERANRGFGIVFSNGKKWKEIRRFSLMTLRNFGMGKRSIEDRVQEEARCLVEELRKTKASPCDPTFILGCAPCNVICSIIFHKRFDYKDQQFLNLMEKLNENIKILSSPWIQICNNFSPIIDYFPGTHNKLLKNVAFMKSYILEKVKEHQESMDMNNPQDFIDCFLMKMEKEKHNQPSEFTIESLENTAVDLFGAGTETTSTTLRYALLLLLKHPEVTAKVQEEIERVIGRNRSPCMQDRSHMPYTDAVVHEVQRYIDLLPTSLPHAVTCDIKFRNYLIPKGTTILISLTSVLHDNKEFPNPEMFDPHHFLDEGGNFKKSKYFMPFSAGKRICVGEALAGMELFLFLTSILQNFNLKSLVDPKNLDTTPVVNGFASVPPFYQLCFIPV
Outline: as §2

[8] = molecular target: Cytochrome P450 2C19 (Homo sapiens) (UniProt P33261); experiment: qHTS for inhibitors of CYP2C19 against the NCATS DSHEA and TCM libraries (AID 1919974); settings: CYP2C19 enzyme inhibition, luminescence qHTS; series mostly up to 34.1 µM;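 also: luminescence from luciferin released by CYP2C19 oxidation of a pro-luciferin substrate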; also: potency is read from the fitted curve at half-maximal effect
Chain of Cytochrome P450 2C19 (Homo sapiens) (P33261 whole entry, looked up): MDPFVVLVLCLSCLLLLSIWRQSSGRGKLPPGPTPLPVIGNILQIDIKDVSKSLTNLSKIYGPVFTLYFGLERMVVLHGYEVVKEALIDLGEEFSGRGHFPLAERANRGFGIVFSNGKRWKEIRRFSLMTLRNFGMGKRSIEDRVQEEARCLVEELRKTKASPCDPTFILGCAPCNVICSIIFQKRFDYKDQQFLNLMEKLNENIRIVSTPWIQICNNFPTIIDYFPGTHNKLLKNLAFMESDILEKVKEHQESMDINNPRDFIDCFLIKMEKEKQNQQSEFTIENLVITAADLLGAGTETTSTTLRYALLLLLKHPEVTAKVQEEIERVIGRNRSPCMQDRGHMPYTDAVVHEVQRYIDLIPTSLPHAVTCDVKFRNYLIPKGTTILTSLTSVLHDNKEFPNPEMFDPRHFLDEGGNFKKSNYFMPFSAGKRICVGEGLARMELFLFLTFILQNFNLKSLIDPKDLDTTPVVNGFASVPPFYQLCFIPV
Outline: as §2

[9] = KB-3-1 P-gp reporter qHTS against the NCATS DSHEA and TCM libraries (AID 1919975); settings: KB-3-1 parental cells, CellTiter-Glo luminescence viability, 72 h; series mostly up to 26.1 µM; also: 0% is about no effect
Outline: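 Cell viability by CellTiter-Glo luminescence following ~72 h compound exposure (concentration-response). Uses parental, non-P-gp-overexpressing KB-3-1 line, 500 cells/well in DMEM/10% FBS, attached ~4 h before dosing.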

[10] = qHTS Counterscreen for compound interference against the NCATS DSHEA and TCM libraries (AID 1919978); settings: firefly luciferase detection reagent interference, luminescence;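 also: compounds preincubated with 1 µM D-luciferin or buffer before detection reagent; % of control where 0% means no effect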
Outline: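 With 1 uM D-luciferin or phosphate buffer only, compounds at final 19.5 nM–39.8 uM were incubated for 15 min at room temperature. Luciferase detection reagent was then added, and luminescence was measured after a further 30 min at room temperature.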

[11] = Dual reporter qHTS for agonist of Pregnane X Receptor (hPXR) against the NCATS DSHEA and TCM libraries: Fluorescence readout (AID 1920058); settings: PXR dual reporter cells; series mostly up to 40 µM; also: 0% is about no effect
Outline: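 Cells were plated at 2000 per well and allowed to attach for 5 h. Test substances were pinned in and incubated roughly 24 h. CellTiter-Fluor was then added and fluorescence measured after 1 h.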

[12] = molecular target: Nuclear receptor subfamily 1 group I member 2 (Homo sapiens) (UniProt O75469); experiment: Dual reporter qHTS for agonist of Pregnane X Receptor (hPXR) against the NCATS DSHEA and TCM libraries: Luminescence readout (AID 1920059); settings: hPXR dual reporter cells, luciferase luminescence agonist; series mostly up to 40 µM; also: 0% is about no effect
Chain of Nuclear receptor subfamily 1 group I member 2 (Homo sapiens) (O75469 whole entry, looked up): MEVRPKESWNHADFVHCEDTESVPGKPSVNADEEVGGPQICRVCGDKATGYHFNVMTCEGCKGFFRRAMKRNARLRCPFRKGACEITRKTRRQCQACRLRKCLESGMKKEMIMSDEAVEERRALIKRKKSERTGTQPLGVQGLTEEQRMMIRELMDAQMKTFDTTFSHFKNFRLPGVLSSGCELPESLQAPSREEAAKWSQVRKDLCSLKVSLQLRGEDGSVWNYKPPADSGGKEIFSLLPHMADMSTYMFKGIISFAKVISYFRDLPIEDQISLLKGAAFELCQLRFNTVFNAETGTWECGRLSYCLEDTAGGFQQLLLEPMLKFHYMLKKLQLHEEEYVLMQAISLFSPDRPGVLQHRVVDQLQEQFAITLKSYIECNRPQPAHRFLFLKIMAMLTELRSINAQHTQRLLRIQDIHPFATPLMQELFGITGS
Outline: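 hPXR-LucHepG2 cells in phenol red-free DMEM with 5% charcoal-stripped FBS, 2000 cells/well, attached 5 h, then exposed 24 h at 37C to compounds; rifampicin as positive agonist control (2.8 nM–92 uM). Luciferase luminescence read.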

[13] = molecular target: Nuclear receptor subfamily 1 group I member 2 (Homo sapiens) (UniProt O75469); experiment: Dual reporter qHTS for antagonist of Pregnane X Receptor (hPXR) against the NCATS DSHEA and TCM libraries: Luminescence Readout (AID 1920060); settings: hPXR dual reporter cells, luciferase luminescence, antagonist mode; series mostly up to 40 µM; also: 0% is about no effect
Outline: (§3)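 Rifampicin-stimulated (2 uM final) hPXR-luciferase HepG2 cells were treated for 24 h with DSNP/TCM substances. Viability came from CellTiter-Fluor fluorescence, reporter activity from ONE-Glo luminescence.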

[14] = Dual reporter qHTS for antagonist of Pregnane X Receptor (hPXR) against the NCATS DSHEA and TCM libraries: Fluorescence Readout (AID 1920061); settings: PXR dual reporter cells, antagonist mode; series mostly up to 40 µM; also: 0% is about no effect
Outline: as §3

[15] = Viability counterscreen for antagonist of constitutive androstane receptor (CAR) against the NCATS DSHEA and TCM libraries (AID 1794837); settings: CAR reporter cell line viability counterscreen, qHTS; series mostly up to 40 µM;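 also: compound exposure lasted 24 h before viability reading; 0% is about no effect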
Outline: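 Viability was measured by CellTiter-Fluor fluorescence (405/540 nm, 1 hr) in HepG2-CYP2B6-hCAR cells. Cells were co-treated 24 hr with 48 uM CITCO (final), antagonist mode, and test substances.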

[16] = Viability counterscreen for agonist of constitutive androstane receptor (CAR) against the NCATS DSHEA and TCM libraries (AID 1794838); settings: HepG2 cell viability counterscreen, CAR agonist assay, co-treated with 0.75 µM CAR antagonist; series mostly up to 40 µM; also: 0% is about no effect
Outline: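 Cell viability, from CellTiter-Fluor fluorescence (405/540 nm), was scored after a 24 h, 37C exposure of HepG2 cells carrying CYP2B6 reporter and hCAR to test substances in presence of 0.75 uM PK11195.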

[17] = molecular target: Nuclear receptor subfamily 1 group I member 3 (Homo sapiens) (UniProt Q14994); experiment: Primary qHTS for agonist of constitutive androstane receptor (CAR) against the NCATS DSHEA and TCM libraries (AID 1794839); settings: CAR agonist reporter cells, qHTS luminescence, CAR antagonist co-added at 0.75 µM; series mostly up to 40 µM;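 also: HepG2 cells expressing human CAR with a CYP2B6 reporter plus PK11195 antagonist; 0% is about no effect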
Chain of Nuclear receptor subfamily 1 group I member 3 (Homo sapiens) (Q14994 whole entry, looked up): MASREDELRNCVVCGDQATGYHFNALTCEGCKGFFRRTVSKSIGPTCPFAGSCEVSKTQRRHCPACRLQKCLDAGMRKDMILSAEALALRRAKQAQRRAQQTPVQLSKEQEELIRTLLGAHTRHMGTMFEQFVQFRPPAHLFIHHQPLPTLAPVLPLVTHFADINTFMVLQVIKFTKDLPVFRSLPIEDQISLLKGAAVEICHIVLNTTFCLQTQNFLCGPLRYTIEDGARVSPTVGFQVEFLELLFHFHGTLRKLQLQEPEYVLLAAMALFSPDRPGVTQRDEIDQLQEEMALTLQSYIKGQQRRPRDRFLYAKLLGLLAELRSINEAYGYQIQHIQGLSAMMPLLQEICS
Outline: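 Agonist mode in presence of hCAR antagonist PK11195 (0.75 µM final): test substances, 24 h, 37 °C, on HepG2-CYP2B6-hCAR cells. Same-well readouts: fluorescence viability, then ONE-Glo luminescence; CITCO as reference agonist.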

[18] = molecular target: Cytochrome P450 1A2 (Homo sapiens) (UniProt P05177); experiment: qHTS for inhibitors of CYPIA2 against the NCATS DSHEA and TCM libraries (AID 1919976); settings: recombinant CYP1A2 enzyme activity, luminescence; series mostly up to 37 µM;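 also: light from luciferin formed by CYP1A2 from a pro-luciferin substrate; % is scaled to controls: 0 for no effect and ±100 for the full control effect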
Chain of Cytochrome P450 1A2 (Homo sapiens) (P05177 whole entry, looked up): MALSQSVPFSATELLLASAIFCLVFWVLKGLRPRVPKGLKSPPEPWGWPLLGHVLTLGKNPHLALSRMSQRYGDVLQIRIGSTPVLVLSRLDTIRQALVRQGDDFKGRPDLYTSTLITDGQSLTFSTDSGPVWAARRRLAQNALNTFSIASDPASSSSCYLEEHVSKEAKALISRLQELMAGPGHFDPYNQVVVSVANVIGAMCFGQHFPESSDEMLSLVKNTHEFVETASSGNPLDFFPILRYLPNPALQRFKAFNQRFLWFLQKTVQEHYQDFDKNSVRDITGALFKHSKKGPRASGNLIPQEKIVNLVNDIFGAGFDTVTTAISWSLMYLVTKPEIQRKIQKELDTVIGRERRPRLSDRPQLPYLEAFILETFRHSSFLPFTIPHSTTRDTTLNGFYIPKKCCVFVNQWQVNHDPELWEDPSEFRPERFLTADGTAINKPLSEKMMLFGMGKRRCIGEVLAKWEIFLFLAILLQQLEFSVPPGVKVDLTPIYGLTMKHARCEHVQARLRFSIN
Outline: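 Enzyme and pro-luciferin substrate, or substrate alone as no-enzyme background, are pre-incubated with test samples for 15 min at room temperature. NADPH regeneration system (1x final) initiates a 30-45 min dark reaction; luciferase detection reagent follows before luminescence reading.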

[19] = NCATS anti-infectives library activity on the primary C. elegans qHTS viability assay (AID 1745855; calls by dose curve); settings: C. elegans worm area imaging, day 7; at 41.8 µM (top of the series)
Outline: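 GFP read-out by 488 nm laser cytometry at day 0, 3 and 7, gated on object perimeter, area and peak intensity, scored viability of PE254-GFP-FLuc worms exposed to compound in S medium with bacterial capsules at 21 °C.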

COc1ccc2cc(CCC(C)=O)ccc2c1
inactive: Potency [1] | Potency [2]

O=C(O)CCCc1ccccc1
inactive: Potency [1] | Potency [2]

O=C(/C=C/c1ccc(O)c(O)c1)O[C@@H]1C[C@@](OC(=O)/C=C/c2ccc(O)c(O)c2)(C(=O)O)C[C@@H](O)[C@@H]1O
inactive: outcome [3] | outcome [4] | outcome [5] | outcome [6] | outcome [7] | Potency [8] | outcome [9] | max response [10] 5.25% | outcome [11] | outcome [12] | outcome [13] | outcome [14]

CC(C)=CCC[C@@](C)(O)[C@H]1CC=C(C)CC1
inactive: outcome [15] | outcome [16] | outcome [17] | outcome [3] | outcome [4] | outcome [6] | outcome [9] | outcome [18] | max response [10] 1.71% | outcome [11] | outcome [13] | outcome [14]
active: Potency [8] 5.01 µM

CN1CCCN=C1COC(=O)C(O)(c1ccccc1)C1CCCCC1 (stereo not given)
inactive: Potency [1] | Potency [2]

O=C(/C=C/c1ccccc1)OCc1ccccc1
inactive: Potency [1] | Potency [2]

CCc1cccc(CC)c1NC(=O)CN(CC(=O)O)CC(=O)O
inactive: Potency [1] | Potency [2]

C=CCOc1ccccc1OCC(O)CNC(C)C (stereo not given)
inactive: Potency [1] | Potency [2]

CN/C(=C\[N+](=O)[O-])NCCSCc1csc(CN(C)C)n1
inactive: Potency [1] | Potency [2]

COC(=O)c1ccc(O)cc1
inactive: Potency [1] | Potency [2]

CN[C@@H]1[C@H](O)[C@H](NC)[C@H]2O[C@@]3(O)C(=O)C[C@@H](C)O[C@H]3O[C@@H]2[C@H]1O
inactive: Potency [1] | Potency [2]

Cc1c(C)c2c(c(C)c1OC(=O)c1cccnc1)CC[C@@](C)(CCC[C@H](C)CCC[C@H](C)CCCC(C)C)O2
inactive: Potency [1] | Potency [2]

NCc1ccc(S(N)(=O)=O)cc1
inactive: outcome [19] | Potency [1] | Potency [2]

C=CCNC(N)=S
inactive: Potency [1] | Potency [2]

Cc1ccc(C(C)C)c(O)c1
inactive: outcome [15] | outcome [16] | outcome [17] | outcome [3] | outcome [4] | Potency [1] | Potency [2] | outcome [5] | outcome [6] | outcome [7] | outcome [9] | max response [10] 0.241% | outcome [11] | outcome [12] | outcome [13] | outcome [14]

Cc1c(NC(=O)c2cccnc2)c(=O)n(-c2ccccc2)n1C
inactive: Potency [1] | Potency [2]

NC(=O)NC1NC(=O)NC1=O (stereo not given)
inactive: outcome [15] | outcome [16] | outcome [17] | outcome [3] | outcome [4] | Potency [1] | Potency [2] | outcome [5] | outcome [6] | outcome [7] | Potency [8] | outcome [9] | outcome [18] | max response [10] -2.81% | outcome [11] | outcome [12] | outcome [13] | outcome [14]

O=C(CCBr)N1CCN(C(=O)CCBr)CC1
inactive: Potency [1] | Potency [2]

CCOC(=O)[C@H](CCc1ccccc1)N[C@@H](C)C(=O)N1Cc2cc(OC)c(OC)cc2C[C@H]1C(=O)O
inactive: outcome [19] | Potency [1] | Potency [2]

CN(C/C=C/C#CC(C)(C)C)Cc1cccc2ccccc12
inactive: Potency [1] | Potency [2]

Nc1ccc(S(=O)(=O)c2ccc(N)cc2)cc1
inactive: Potency [1] | Potency [2]

NC(=O)c1ccc([N+](=O)[O-])cc1Cl
inactive: Potency [1] | Potency [2]

C=CCN1C[C@H](C(=O)N(CCCN(C)C)C(=O)NCC)C[C@@H]2c3cccc4[nH]cc(c34)C[C@H]21
inactive: Potency [1]

CCCCCCCCCCC(CO)CCCCCCCC (stereo not given)
inactive: Potency [1] | Potency [2]

CC1CC(OC(=O)c2ccccc2O)CC(C)(C)C1 (stereo not given)
inactive: Potency [1] | Potency [2]

NC(N)=NS(=O)(=O)c1ccc(N)cc1
inactive: Potency [1] | Potency [2]

Cc1ccccc1N=Nc1ccc(N=Nc2c(O)ccc3ccccc23)c(C)c1
inactive: Potency [1] | Potency [2]

c1ccc2[nH]ccc2c1
inactive: Potency [1] | Potency [2]

O=S1(=O)OC(c2ccc(O)cc2)(c2ccc(O)cc2)c2ccccc21
inactive: Potency [1] | Potency [2]

CC(=O)NS(=O)(=O)c1ccc(N)cc1
inactive: Potency [1] | Potency [2]

CCCCCCCC(=O)OCC(COC(=O)CCCCCCC)OC(=O)CCCCCCC
inactive: Potency [1] | Potency [2]

CC(=O)N[C@H]1[C@H]([C@H](O)[C@H](O)CO)OC(C(=O)O)=C[C@@H]1N=C(N)N
inactive: Potency [1] | Potency [2]

NS(=O)(=O)c1cc(-c2nn[nH]n2)c(NCc2cccs2)cc1Cl
inactive: Potency [1] | Potency [2]

CC(=O)N(CC(O)CN(C(C)=O)c1c(I)c(C(=O)NCC(O)CO)c(I)c(C(=O)NCC(O)CO)c1I)c1c(I)c(C(=O)NCC(O)CO)c(I)c(C(=O)NCC(O)CO)c1I (stereo not given)
inactive: Potency [1] | Potency [2]

CC1(C)S[C@@H]2[C@H](N=CN3CCCCCC3)C(=O)N2[C@H]1C(=O)O
inactive: Potency [1] | Potency [2]

NC(=O)CC[C@@H](N)C(=O)O
inactive: Potency [1] | Potency [2]

Cc1cccc(Nc2ccccc2C(=O)O)c1C
inactive: Potency [2]
